Data reported in PubChem BioAssay AID504466 (National Center for Advancing Translational Sciences (NCATS), 2011).
Out of some 330,000 compounds screened, about 4,200 (1.3%) were called active. Where a call stands in place of a potency, no number is given. Another 6% or so got no clear call; they are omitted. Calls come from the whole dose curve; as a rule, active = well fitted activation curve with a large enough effect; inconclusive = small, poorly fitted or top-dose-only effect; inactive = no such curve, though single readings can be large or run the other way. This excerpt belongs to a sample that is enriched for actives.

Assay: qHTS screen for small molecules that induce genotoxicity in human embryonic kidney (HEK293T) cells expressing luciferase-tagged ELG1; note: nearly all actives have a fitted effect of over 60% in size
Details: HEK293T ELG1-luciferase reporter, luminescence, 16 h; series mostly up to 46 µM
Summary of the method: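 DMSO vehicle served as control against compound-treated ELG1-luciferase HEK293T cells; exposure lasted 16 hr at 37 °C and 5% CO2, followed by ONE-Glo luminescence detection after 30 min.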
Potency is the fitted concentration of half-maximal effect.

Row | SMILES | Potency
1 | COc1cc(/C=N/N2CCN(c3ccccc3)CC2)ccc1OC(C)=O | inactive
2 | O=C(CC1SC(N2CCOCC2)=NC1=O)Nc1ccccc1F (stereo not given) | inactive
3 | CC1(C)CN(c2ccc(-c3ccnc4ncnn34)cc2)C1=O | 12.6 µM (active)
4 | CC[C@@H](C)[C@@H]1CN([C@@H](C)CN2CCC[C@H]2CN2C(N)=NC[C@H]2C(C)C)C(=N)N1CCc1ccc(Cl)c(Cl)c1 | inactive
5 | Cc1cccc(NC(=O)CN2C(=O)c3ccccc3C2=O)c1C | inactive
6 | CCCCOc1ccc(C(=O)NCC(=O)OCC(=O)c2c(N)n(C)c(=O)n(C)c2=O)cc1 | inactive
7 | Cc1ccc(-n2c(C)cc(C(=O)CN3C(=O)C(=O)N(C4CCCC4)C3=O)c2C)cc1 | inactive
8 | COc1ccc2sc(-c3ccc(N(C)C)cc3)c(-c3ccc4cc[nH]c4c3)c2c1 | inactive
9 | CN(C)S(=O)(=O)c1ccc2oc(SCC(=O)Nc3ccccc3F)nc2c1 | 10.3 µM (active)
10 | CCOC(=O)[C@H]1[C@H]2COc3ccccc3[C@@H]2N2C(=O)CN(Cc3ccccc3)C(=O)[C@@]12C | inactive
11 | C/C(=N\Nc1ncc(Cl)cc1Cl)c1ccc(S(=O)(=O)NCc2ccco2)cc1 | inactive
12 | COc1ccc(-c2noc(-c3ccc(C)cc3)n2)cc1 | 3.66 µM (active)
13 | Cc1cc([N+](=O)[O-])ccc1NC(=O)C1CCCO1 (stereo not given) | inactive
14 | COc1ccc2[nH]c3c(c2c1)CCN1C(=O)C(CC(=O)NCCc2ccccn2)C[C@H](C(=O)N2CCOCC2)[C@@]31C (stereo not given in full) | inactive
15 | CC1(C)C[C@H]2C3=CCC4[C@@]5(C)CC[C@H](O)[C@](C)(CO)C5CC[C@@]4(C)[C@]3(C)C[C@@H](O)[C@@]2(CO)[C@@H](O)[C@@H]1O (stereo not given in full) | inactive
16 | CCOC(=O)c1[nH]c2ccc(C)cc2c1N=C(C)N(C)C | inactive
17 | Cc1cc(NC(=O)CSc2ncc(C(F)(F)F)cc2Cl)no1 | inactive
18 | CN(CC(=O)NCCc1ccc(S(N)(=O)=O)cc1)CC(=O)Nc1ccc(Cl)cc1 | inactive
19 | COc1cc(N=Cc2c(O)[nH]c3ccccc23)cc(OC)c1OC | inactive
20 | CCc1ccc(NC2Nc3cc(C)nn3S2)cc1 (stereo not given) | 9.2 µM (active)
21 | Cc1ccc(OCCCC(=O)N2CCOCC2)c(C)c1 | 20.6 µM (active)
22 | Cc1ccccc1Nc1nc(N)nc(CN2CCN(c3ccccn3)CC2)n1 | inactive
23 | C[C@H](CO)N1C[C@H](C)[C@@H](CN(C)Cc2ccc(-c3ccccc3)cc2)Oc2ccc(NC(=O)Cn3cnnn3)cc2C1=O | inactive
24 | O=C(N[C@H]1C/C=C\C(c2ccc(F)cc2)N(Cc2ccccc2)C(=O)C1)OCC1c2ccccc2-c2ccccc21 (stereo not given in full) | inactive
25 | CCn1c(SCC(=O)NCC2CCCO2)nc2ccccc21 (stereo not given) | inactive

Row | SMILES | Potency
26 | Cc1ccc(S(=O)(=O)Nc2ccc3c(c2)C(=O)N([C@H](C)CO)C[C@@H](C)[C@@H](CN(C)C(=O)Nc2cccc4ccccc24)O3)cc1 | inactive
27 | CC(=O)Nc1cccc(Nc2nc(-c3cccs3)nc3ccccc23)c1 | inactive
28 | CCC(C(=O)OC)n1cnc2c(oc3ccccc32)c1=O (stereo not given) | inactive
29 | Cc1ccc(-n2nc3cc(C)c(NC(=O)c4cccnc4)cc3n2)cc1 | inactive
30 | COc1cccc(-c2nc3cc(C)ccc3o2)c1 | 1.3 µM (active)
31 | CN(Cc1cnccn1)C(=O)c1cc(COc2cccc(C(F)(F)F)c2)on1 | inactive
32 | CCOc1ccccc1/C=N/Nc1nc2ccccc2o1 | inactive
33 | O=C(c1ccc(N2CCOCC2)c([N+](=O)[O-])c1)N1CCN(c2ccccc2F)CC1 | inactive
34 | COc1c(O)cc2oc(-c3ccc(O)c(O)c3)cc(=O)c2c1O | 20.6 µM (active)
35 | COc1cc2c(-c3ccc4c(c3)OCO4)c(-c3ccsc3)oc(=O)c2cc1OC | inactive
36 | COc1cccc(-c2sc3ccc(OC)cc3c2-c2ccc(OCCN3CCCCC3)cc2)c1 | inactive
37 | CN(CCO)c1ccc(/C=N/Nc2nncc3ccccc23)cc1 | 0.116 µM (active)
38 | Cc1ccc2c(c1)NC(=O)[C@@]1(C)[C@@H](c3ccccc3)[C@H]3COc4ccc(Cl)cc4[C@@H]3N1C2=O | inactive
39 | C[C@H]1CN([C@@H](C)CO)C(=O)Cc2cc(NS(C)(=O)=O)ccc2O[C@@H]1CN(C)CC1CC1 | inactive
40 | Cc1ccc(C(=O)NCCNC(=O)c2cnccn2)cc1 | inactive
41 | C/C(=N\NC(=O)Cc1ccc(Cl)cc1)c1ccccn1 | 9.2 µM (active)
42 | C[C@H](CO)N1C[C@H](C)[C@@H](CN(C)S(=O)(=O)c2ccc(F)cc2)Oc2ccc(NC(=O)CCC(F)(F)F)cc2C1=O | inactive
43 | Cc1cccc(OCCC(=O)Nc2ccccc2C(N)=O)c1 | inactive
44 | CSc1ccccc1NC(=O)c1cc(Cl)sc1Cl | inactive
45 | CCc1c(C)sc(NC(=O)c2ccc(Br)o2)c1C(=O)OC | inactive
46 | CC(C)c1nc2cc(C(=O)NC(C)c3cnn(C)c3)ccc2o1 (stereo not given) | inactive
47 | O=C(COC(=O)c1ccc(F)cc1)NCC1COc2ccccc2O1 (stereo not given) | inactive
48 | COc1cc(SC)ccc1C(=O)N(Cc1ccccc1)c1ccccc1 | inactive
49 | Cc1cccc(C(=O)OCC(=O)NC(C)C2CC3CCC2C3)c1O (stereo not given) | inactive
50 | CCCOC(=O)C1=C(C)NC2=C(C(=O)C(C(=O)OC)C(C)C2)C1c1ccc(N(C)C)cc1 (stereo not given) | inactive

Row | SMILES | Potency
51 | Cc1ccc(-c2noc(CSc3nnc(-c4ccccc4)n3C)n2)cc1 | inactive
52 | Cc1ccc(C(=O)NC2CCCC(C)C2C)cc1S(=O)(=O)N1CCCCC1 (stereo not given) | 18.3 µM (active)
53 | CCOC(=O)c1oc2ccccc2c1NC(=O)c1cccs1 | inactive
54 | Cc1ccc(-c2cc(C(=O)N3CCc4ccccc4C3)no2)cc1 | inactive
55 | CC(=O)c1ccc2c(c1)OCCOCCOc1ccc(C(C)=O)cc1OCCOCCO2 | inactive
56 | Cc1ccc(-c2nnc(SC(C)C#N)n2N)cc1 (stereo not given) | inactive
57 | c1coc(CNc2ncnc3ccccc23)c1 | inactive
58 | CCCc1cc(=O)oc2c(C)c(OCC(=O)Nc3ccccn3)ccc12 | 5.17 µM (active)
59 | COc1cccc(Nc2nc(N)c([N+](=O)[O-])c(NCc3ccco3)n2)c1 | inactive
60 | COc1ccc(CCOC2OC(CO)C(OC(=O)/C=C/c3ccc(O)c(OC)c3)C(O[C@H]3O[C@@H](C)[C@H](O)[C@@H](O)[C@H]3O)C2O)cc1O (stereo not given in full) | inactive
61 | Nc1cccc(CCc2nc3ccccc3[nH]2)c1 | inactive
62 | O=C(COC(=O)CN1C(=O)C2CCCCC2C1=O)Nc1ccc(F)c(F)c1F (stereo not given) | inactive
63 | O=C(Nc1nc2cc3c(cc2s1)OCCO3)c1cccc(S(=O)(=O)N2CCOCC2)c1 | inactive
64 | O=C(Oc1ccc(Br)cc1)c1cccnc1 | inactive
65 | Cc1cc(=O)n2[nH]c(-c3sccc3-n3c(C)ccc3C)cc2n1 | inactive
66 | COc1cc(/C=N\Nc2nc(-c3cccs3)c(NC(C)=O)s2)ccc1O | inactive
67 | NC[C@H](Cc1ccccc1)NCCc1cc(C(F)(F)F)cc(C(F)(F)F)c1 | inactive
68 | O=C(COC(=O)c1cccnc1Cl)NC(=O)NC1CCCCC1 | inactive
69 | CN(C)c1nc(=Nc2cccc(Cl)c2)ss1 | inactive
70 | COc1ccc(C2=Nn3c(nnc3-c3ccccc3OC)SC2)cc1OC1CCCC1 | inactive
71 | CC(=O)Oc1ccc2c(c1)C(=O)c1ccccc1C2=O | inactive
72 | COc1ccc(CCNC(=O)COC(=O)Cc2ccccc2F)cc1 | inactive
73 | Cc1ccnc(Nc2nc3ccccc3s2)n1 | 2.06 µM (active)
74 | Cc1ccc2cc(/C=N/Nc3ccc(C(=O)O)cc3)c(Cl)nc2c1 | 18.3 µM (active)
75 | Cc1nc2cc(NC(=O)Nc3cccc(F)c3)ccc2n1C | 0.92 µM (active)

Row | SMILES | Potency
76 | Cn1cccc1C(=O)OCC(=O)c1ccc(Br)s1 | inactive
77 | Cc1ccc2nc(-c3ccc(NC(=O)CN(C)S(=O)(=O)c4ccccc4)cc3)sc2c1 | 5.8 µM (active)
78 | Cc1cc(NC(=O)CSCC(=O)NC(C)c2ccccc2)no1 (stereo not given) | inactive
79 | Cc1ccccc1NC(=O)NNC(=O)OC(C)(C)C | inactive
80 | Cc1cc(C)cc(NC(=O)N2CCCCCCC2)c1 | inactive
81 | Cc1ccc(OCCCC(=O)NC(C)c2ccccc2)c(C)c1 (stereo not given) | inactive
82 | CN(C(=O)CSc1cccc[n+]1[O-])C1CCCCC1 | inactive
83 | O=C(c1cc(-c2ccc(F)cc2)on1)N1CCN(c2ccc(F)cc2)CC1 | inactive
84 | C#CCOCCOCCOCCNc1nc(N2CCN(C(=O)[C@H](CCC(=O)O)n3cc(CN)nn3)CC2)nc(N2CCN(C(=O)[C@H](CCC(=O)O)n3cc(CN)nn3)CC2)n1 | inactive
85 | O=C(NCCc1cccc(F)c1)C1CCCN(c2nc3ccccc3s2)C1 (stereo not given) | inactive
86 | O=c1c2ccccc2nc(N/N=C/c2ccccc2)n1O | inactive
87 | CCN(CC)C(=O)[C@H]1CC(CC(=O)NCc2ccco2)C(=O)N2CCc3c([nH]c4ccccc34)[C@]12C (stereo not given in full) | inactive
88 | CCOc1ccccc1Nc1nnc(SCC(=O)NCC2CCCO2)s1 (stereo not given) | inactive
89 | Cc1ccc(C2(C)NC(=O)N(CC(=O)N3CC(=O)Nc4ccccc43)C2=O)cc1 (stereo not given) | inactive
90 | C(=N/N1CCN(c2ccccc2)CC1)/c1cccs1 | 14.6 µM (active)
91 | CSCC[C@H](NC(=O)OC(C)(C)C)C(=O)N/N=C/c1cc2ccc(C)cc2nc1Cl | inactive
92 | CC[C@@]1(C(=O)OC)N[C@H](CN(C)C(C)=O)[C@@H]2C(=O)N(C)C(=O)[C@@H]21 | inactive
93 | O=C(Nc1ccc(NC(=O)c2ccc3c(c2)OCO3)cc1)c1cccc(Cl)c1 | inactive
94 | O=C(COC(=O)c1ccco1)Nc1ccc(Cl)cn1 | inactive
95 | Cc1ccc(-n2cc3ccc([N+](=O)[O-])cc3n2)cc1 | 2.91 µM (active)
96 | CCOc1ccc(NC(=O)c2ccc(NC(=O)COC(=O)c3ccc(NC(=O)CC#N)cc3)cc2)cc1 | 5.17 µM (active)
97 | C/C(=N\NC(=O)c1ccoc1C)c1ccccc1O | 18.3 µM (active)
98 | O=C(NNS(=O)(=O)c1c(F)cc(F)c(Cl)c1F)C12CC3CC(CC(C3)C1)C2 | inactive
99 | CC(=NCc1ccco1)c1c(C(F)(F)F)[nH]n(-c2nc3ccccc3s2)c1=O | 2.59 µM (active)
100 | CCCCOc1ccc(-c2ncc(C(=O)OCC)c(N)n2)cc1 | 10.3 µM (active)
